Compound activity from PubChem BioAssay.
PP5 inh – blocks human protein phosphatase 5 activity. inhibition, % at 6.7 µM. purified PP5c, OMFP substrate fluorescence. P53041. 320,000 compounds, 0.18% hits;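 active means inhibition above the campaign's mean inhibition across all tested compounds plus 3 SD, cut at about 9.5% in these data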
GASC-1 inh – blocks human GASC-1 demethylase activity; inhibition, % at 2.35 µM; 330,000 compounds, 0.069% hits; AID 2099; GST-JMJD2C(1-420) H3K9me3 demethylation, DELFIA europium;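 active means more than half of a compound's replicate wells show inhibition beyond 50%, single wells judged on their own value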;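 further: signal counts dimethyl H3K9 product captured on neutravidin plate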
Target sequence (Q9H3R0 1-420 limits assumed): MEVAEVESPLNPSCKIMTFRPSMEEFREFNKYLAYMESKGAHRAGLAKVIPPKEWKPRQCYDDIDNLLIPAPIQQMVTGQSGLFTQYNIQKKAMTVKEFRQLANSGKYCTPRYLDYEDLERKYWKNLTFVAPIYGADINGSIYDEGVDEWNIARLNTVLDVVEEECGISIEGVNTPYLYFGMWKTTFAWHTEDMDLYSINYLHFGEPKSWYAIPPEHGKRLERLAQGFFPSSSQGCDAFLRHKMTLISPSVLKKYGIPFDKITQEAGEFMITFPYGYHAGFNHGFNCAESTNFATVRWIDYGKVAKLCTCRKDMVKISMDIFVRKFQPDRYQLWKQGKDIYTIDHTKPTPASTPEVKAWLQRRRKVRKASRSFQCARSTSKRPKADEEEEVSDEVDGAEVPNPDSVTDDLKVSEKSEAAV
PG9 Ab binder – PG9 antibody binding by small molecule | TR-FRET gp120-PG9 antibody binding | inhibition, % at 6.7 µM | 360,000 compounds, 0.43% hits | AID 624416; in the data active means inhibition above about 8.5%
NR1D1 modulator – Rev-erb alpha (human) modulation; P20393; Rev-erbα–FITC-DNA binding, fluorescence polarization, 90 min; activity, % at 10 µM; 370,000 compounds, 0.79% hits; AID 1259318;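 active means activity above about 14%, limit read from the data; passing the limit was not always enough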
proKLK7 act – proKLK7 (human) activation, primary screen | P49862 | purified proKLK7, EDANS-DABCYL substrate fluorescence; 100% is mature enzyme control, 0% vehicle | activation, % at 7 µM | 370,000 compounds, 0.9% hits | AID 652039;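 active means activation above the mean of all tested compounds plus 3 SD, computed per campaign excluding outliers beyond control limits, cut at about 13% in these data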
Target sequence (P49862 whole entry, looked up): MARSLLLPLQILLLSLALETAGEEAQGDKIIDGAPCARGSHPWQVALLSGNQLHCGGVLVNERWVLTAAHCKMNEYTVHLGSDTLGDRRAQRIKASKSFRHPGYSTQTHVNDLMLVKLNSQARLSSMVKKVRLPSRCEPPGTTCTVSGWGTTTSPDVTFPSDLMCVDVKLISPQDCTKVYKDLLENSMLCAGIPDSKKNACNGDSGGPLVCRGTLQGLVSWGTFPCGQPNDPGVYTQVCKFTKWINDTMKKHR
PP1 inh – counter-screen for PP5 inhibitors: inhibitors of human PP1-alpha. P62136. purified PP1alpha, OMFP fluorescence. inhibition, % at 6.7 µM. 320,000 compounds, 0.9% hits;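 active means inhibition above the mean inhibition of all tested compounds plus 3 SD, computed separately for each screening campaign, cut at about 15% in these data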
Rev-erbA confirm – confirmation of modulators of human Rev-erb alpha DNA binding. shares compounds with NR1D1 modulator. Rev-erb alpha FITC-DNA binding, fluorescence polarization, 90 min. activation, % at 25 µM. 3,000 compounds, 61% hits;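 active means activation at or above a set limit, or at least 3 SD above the negative control mean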
RORg counter – RORgamma DNA-binding activity, dose-response counter-screen. shares compounds with NR1D1 modulator. IC50, µM. 910 compounds, 8% hits. purified RORgamma protein-FITC-DNA binding, fluorescence polarization. AID 1259320;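 active means Compounds whose fitted half-maximal concentration for disrupting protein-DNA binding is below 10 micromolar; the record names Rev-erb in its text, so the target is in doubt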
Numbers stand for hits. In the library only some 2.8% were active in any assay of this set; here they are far more common.

How did CCCCN1C(=O)/C(=C/C=C2\Oc3ccccc3N2CC)SC1=S do in these assays?
GASC-1 inh: inactive; PG9 Ab binder: inactive; NR1D1 modulator: 15; proKLK7 act: inactive; Rev-erbA confirm: 62; RORg counter: inactive

What do the screens show for `COc1cccc(CNC(=O)[C@H]2CCCN2C(=O)[C@H]2CCCN2C(=O)N2CCCCC2)c1`?
PG9 Ab binder: inactive; NR1D1 modulator: inactive; proKLK7 act: inactive

How did COC(=O)c1sc(C(F)(F)F)c(-c2ccccc2)c1S(=O)(=O)N1CCCC1 do in these assays?
PP5 inh: inactive; GASC-1 inh: inactive; PG9 Ab binder: inactive; NR1D1 modulator: 24; proKLK7 act: inactive; PP1 inh: inactive; Rev-erbA confirm: 27

How did CCCCN1CN2Cc3ccccc3C2CS1(=O)=O (centres undefined) do in these assays?
NR1D1 modulator: inactive; proKLK7 act: inactive

Results for C[C@@H](NC(=O)C[C@H]1CC[C@H]2[C@@H](COc3ccc(NC(=O)Nc4ccccc4)cc3C(=O)N2C)O1)c1ccccc1 ?
NR1D1 modulator: 26.2; proKLK7 act: inactive; Rev-erbA confirm: 20.3

What do the screens show for `CC(=O)N1CCN(C(=O)c2ccc(CNC(=O)c3cccc(Br)c3)cc2)CC1`?
NR1D1 modulator: inactive; proKLK7 act: inactive

Results for COc1ccc2c(c1)CCCN2C(=O)C1CCCN(S(=O)(=O)c2cccs2)C1 (centres undefined) ?
NR1D1 modulator: inactive; proKLK7 act: inactive

How did CCOc1ccc(-n2c(SC/C=C/c3ccccc3)nnc2-c2cccs2)cc1 do in these assays?
NR1D1 modulator: inactive; proKLK7 act: inactive

How did O=C(NCCC1=CCCCC1)c1ccc(=O)oc1 do in these assays?
PP5 inh: inactive; GASC-1 inh: inactive; PG9 Ab binder: inactive; NR1D1 modulator: inactive; proKLK7 act: inactive; PP1 inh: inactive

How did Nc1nc2c(ncn2[C@@H]2O[C@H](C(=O)NCC(c3ccccc3)c3ccccc3)[C@@H](O)[C@H]2O)c(=O)[nH]1 do in these assays?
PG9 Ab binder: inactive; NR1D1 modulator: inactive; proKLK7 act: inactive

Results for CCC(=O)OCCCN1CCC2(CCC(c3ccccc3)CC2)C1=O (centres undefined) ?
NR1D1 modulator: inactive; proKLK7 act: inactive

What do the screens show for `COc1ccc(NC(=O)N(C)C[C@H]2OCc3cn(nn3)CCCC(=O)N([C@H](C)CO)C[C@@H]2C)cc1`?
PG9 Ab binder: inactive; NR1D1 modulator: inactive; proKLK7 act: inactive

Results for CSc1ccc(/C=C(\C#N)C(=O)Nc2cccc(C)c2)cc1 ?
PP5 inh: inactive; GASC-1 inh: inactive; PG9 Ab binder: inactive; NR1D1 modulator: 22.4; proKLK7 act: inactive; PP1 inh: inactive; Rev-erbA confirm: inactive

Results for Cc1ccnc(NS(=O)(=O)c2ccc(NC(=O)c3cc(-c4ccccc4)nc4ccccc34)cc2)n1 ?
PP5 inh: inactive; GASC-1 inh: inactive; PG9 Ab binder: inactive; NR1D1 modulator: inactive; proKLK7 act: inactive; PP1 inh: inactive

How did COc1ccc(CCNc2nc(=S)[nH]c3cc(OC)c(OC)cc23)cc1OC do in these assays?
PP5 inh: inactive; GASC-1 inh: inactive; PG9 Ab binder: inactive; NR1D1 modulator: inactive; proKLK7 act: inactive; PP1 inh: inactive

Results for COc1ccccc1N1N=C(C(=O)c2ccccc2)C2C(=O)N(c3ccc(Br)cc3)C(=O)C21 (centres undefined) ?
PP5 inh: inactive; GASC-1 inh: inactive; PG9 Ab binder: inactive; NR1D1 modulator: 28.5; proKLK7 act: inactive; PP1 inh: inactive; Rev-erbA confirm: 31.2; RORg counter: inactive

What do the screens show for `CCCCOCC1CN(CCCC)S(=O)(=O)c2c(cccc2Sc2ccc(OC)c(OC)c2)O1` (centres undefined)?
PG9 Ab binder: inactive; NR1D1 modulator: inactive; proKLK7 act: inactive

What do the screens show for `COc1cccc(CNC(=O)c2nnn(CC(=O)Nc3ccc(Br)cc3)c2N)c1`?
PP5 inh: inactive; GASC-1 inh: inactive; PG9 Ab binder: inactive; NR1D1 modulator: 19.3; proKLK7 act: inactive; PP1 inh: inactive; Rev-erbA confirm: inactive

How did O=C(Nc1ccc(Cl)cc1)c1cccs1 do in these assays?
PP5 inh: inactive; GASC-1 inh: inactive; PG9 Ab binder: inactive; NR1D1 modulator: inactive; proKLK7 act: inactive; PP1 inh: inactive

How did COc1ccc(-c2nnn(Cc3ccccc3)n2)cc1OC do in these assays?
PP5 inh: inactive; GASC-1 inh: inactive; PG9 Ab binder: inactive; NR1D1 modulator: inactive; proKLK7 act: inactive; PP1 inh: inactive

Results for CC1(C)CC(=O)C2=C(C1)Oc1ncn(Cc3ccco3)c(=N)c1C2c1ccccc1 (centres undefined) ?
PP5 inh: inactive; GASC-1 inh: inactive; PG9 Ab binder: inactive; NR1D1 modulator: inactive; proKLK7 act: inactive; PP1 inh: inactive

How did COc1cccc(CC(=O)Nc2sc3c(c2C(N)=O)CCCC3)c1 do in these assays?
PP5 inh: inactive; GASC-1 inh: inactive; PG9 Ab binder: inactive; NR1D1 modulator: 29.4; proKLK7 act: inactive; PP1 inh: inactive; Rev-erbA confirm: inactive

Results for COc1ccc(C2CC(O)(C(C)(C)O)NO2)cc1 (centres undefined) ?
PP5 inh: inactive; GASC-1 inh: inactive; PG9 Ab binder: inactive; NR1D1 modulator: inactive; proKLK7 act: inactive; PP1 inh: inactive

How did Cc1cc(NC(=O)c2cccc(C(=O)Nc3cc(C)on3)n2)no1 do in these assays?
PP5 inh: inactive; GASC-1 inh: inactive; PG9 Ab binder: inactive; NR1D1 modulator: 22; proKLK7 act: inactive; PP1 inh: inactive; Rev-erbA confirm: 17

Results for CCSc1nc(N)c(C#N)c(-c2ccccc2Cl)c1C#N ?
PP5 inh: inactive; GASC-1 inh: inactive; PG9 Ab binder: inactive; NR1D1 modulator: 24.9; proKLK7 act: inactive; PP1 inh: inactive; Rev-erbA confirm: 22.3

Results for CCCCN1C(=O)/C(=C/C=C2/CC(C)(C)CN2C)SC1=S ?
PP5 inh: inactive; GASC-1 inh: inactive; PG9 Ab binder: inactive; NR1D1 modulator: 84; proKLK7 act: inactive; PP1 inh: inactive; Rev-erbA confirm: 95; RORg counter: 9.8

How did COC(=O)[C@]12C[C@H](CC(=O)NCc3cccc4ccccc34)C(=O)N(Cc3ccco3)C1=C[C@H](COCc1ccccc1)O[C@@H]2C do in these assays?
NR1D1 modulator: inactive; proKLK7 act: inactive

Results for Cc1ccc(CNC(=O)c2nnn(CC(=O)Nc3cc(C)cc(C)c3)c2N)cc1 ?
PP5 inh: inactive; GASC-1 inh: inactive; PG9 Ab binder: inactive; NR1D1 modulator: 24.3; proKLK7 act: inactive; PP1 inh: inactive; Rev-erbA confirm: 20.8

How did Cc1ccc(C)c(NC(=O)Cn2nc(C)c3ccccc3c2=O)c1 do in these assays?
PP5 inh: inactive; GASC-1 inh: inactive; PG9 Ab binder: inactive; NR1D1 modulator: inactive; proKLK7 act: inactive; PP1 inh: inactive
